Screening data as filed in PubChem BioAssay.
Rows were chosen to be rich in hits. Some 6.9% of all compounds tested hit in one or more screens of this group.
SW480 rerep = DNA re-replication induction in SW480 cells; AID 624297; SW480 DNA re-replication, Hoechst DNA content imaging, 48 h; 340,000 compounds, 1.8% hits; Potency, µM (titrated, usually from 46.1 µM), for inactives: top-dose re-replication activation, usual class: activators; note: potency is the fitted concentration of half-maximal effect; % of control where 0% means no effect; nearly all actives have a fitted effect of over 55% in size
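First, 250 cells per well were seeded. Next, compound or vehicle (23 nL) was pinned in, plates sat 48 hr at 37 C. Finally Hoechst was added for 40 min before fluorescence scanning.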
MCF10A rereplic = inducers of DNA re-replication in MCF 10A breast cells. AID 624296. Potency, µM (titrated, usually from 46.1 µM), inactives show at the top dose activity, positive = re-replication, actives largely listed as activators. MCF 10A DNA re-replication, Hoechst nuclear intensity, 48 h. 350,000 compounds, 2.9% hits; note: potency is the fitted concentration of half-maximal effect; % of control where 0% means no effect; nearly all actives have a fitted effect of over 50% in size
Giardia killer = kills Giardia lamblia; Giardia lamblia trophozoite viability; activity change, % at 7.66 µM, hits read low; 340,000 compounds, 0.15% hits; AID 540267; in the data active = activity change below about -80%; inconclusive = between about -30% and that limit;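 note: parasites exposed to compound for two days anaerobically before the ATP read; % is set by controls: 0 for no effect and ±100 for the full control effect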
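Viability, read as ATP luminescence: trophozoites at 100 cells/well, compound added, 48 hrs anaerobic at 37 deg C, then 15-30 min room-temperature development before reading.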
Vif-A3F inh = blocks the Vif interaction with APOBEC3F; HeLa A3F-eYFP + Vif (tagged APOBEC3F with the HIV-1 protein that degrades it), YFP fluorescence increase; Potency, µM (highest dose often 46.1 µM), without a hit: top-dose activity, negative = active; 390,000 compounds, 0.2% hits; note: potency is the fitted concentration of half-maximal effect; % of control where 0% means no effect; nearly all actives have a fitted effect of over 65% in size
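HeLa cells stably expressing Vif plus C-terminally eYFP-tagged A3F were seeded, incubated overnight at 37 deg C, dosed with compound, incubated overnight again at 37 deg C. Yellow fluorescence (Ex 488/Em 500-530) reported blocked Vif-mediated A3F-eYFP degradation.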
Vif-A3G inh = inhibitors of Vif-APOBEC3G interaction; Q9HC16; HeLa A3G-eYFP + Vif (tagged APOBEC3G with the HIV-1 protein that degrades it), YFP fluorescence, overnight; Potency, µM (doses to about 46.1 µM), without a hit: at the top dose activity, negative = active, most hits filed as inhibitors; 410,000 compounds, 0.076% hits; AID 602310; note: potency is the fitted concentration of half-maximal effect; % is set by controls: 0 for no effect and ±100 for the full control effect; nearly all actives have a fitted effect of over 60% in size
Target sequence (Q9HC16 whole entry, looked up): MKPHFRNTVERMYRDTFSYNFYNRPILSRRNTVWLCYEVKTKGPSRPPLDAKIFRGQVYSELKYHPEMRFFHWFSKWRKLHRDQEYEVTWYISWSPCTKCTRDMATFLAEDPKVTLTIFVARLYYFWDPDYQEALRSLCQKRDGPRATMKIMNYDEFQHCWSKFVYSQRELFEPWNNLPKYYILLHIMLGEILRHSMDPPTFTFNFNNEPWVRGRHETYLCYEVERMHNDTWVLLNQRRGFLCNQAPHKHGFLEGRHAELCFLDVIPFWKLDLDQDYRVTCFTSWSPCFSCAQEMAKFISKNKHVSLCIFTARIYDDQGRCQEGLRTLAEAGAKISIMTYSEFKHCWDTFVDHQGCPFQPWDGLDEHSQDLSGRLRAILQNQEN
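Read-out is eYFP fluorescence (Ex 488/Em 500-530) from Vif-expressing HeLa A3G-eYFP cells; more signal means A3G escaped Vif-mediated degradation. Cells plated overnight, compound pinned in, incubated overnight at 37 deg C.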
IL1B secr inh = inflammasome signaling inhibition, IL-1 beta readout; THP-1 LPS/ATP IL-1B secretion, AlphaLISA, 16 h; active compounds read low; activity change, % at 57.5 µM; 360,000 compounds, 4.7% hits; AID 743279; in the data active = activity change below about -50%; inconclusive = mostly about -30% to -49%; note: % is set by controls: 0 for no effect and ±100 for the full control effect
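Secreted IL-1B measured by AlphaLISA bead assay after 16 h compound exposure of THP-1 cells; compounds (final up to 57.5 uM) added 1 h before LPS (250 ng/mL) and ATP (1.25 mM) stimulation; lower signal means less secretion.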
The depositor's hits bear a star; ? = inconclusive; nt = not tested or not shown; [ ] = dose if it differs, or a comment. Unless noted, calls come from the whole dose curve; as a rule, active = well fitted curve in the direction sought with a large enough effect; inconclusive = small, poorly fitted or top-dose-only effect, or another doubt; inactive = no such curve, though single readings can be large; an effect the other way counts as inactive or inconclusive.

SMILES	SW480 rerep	MCF10A rereplic	Giardia killer	Vif-A3F inh	Vif-A3G inh	IL1B secr inh
Cc1c(C)c2ccc(OCC(=O)Nc3ccccn3)c(C)c2oc1=O	-14%	-11%	-98*	4%	4%	4
CC(C)c1[nH]nc2c1C(C1C=CCCC1)C(C#N)=C(N)O2 (stereo not given)	?	?	22	4%	-26%	-88*
Cc1onc(-c2ccccc2Cl)c1C(=O)N1CCN(c2cccc(Cl)c2)CC1	7.3µM*	?	18	-17%	-19%	71
Cc1ccc(S(=O)(=O)N2c3ccccc3CC2C)cc1 (stereo not given)	?	?	3	3%	?	-3
O=S1(=O)c2ccccc2Nc2ccccc21	25%	1%	-11	1%	-9%	-73*
COc1cc2c3nnc(-c4ccc(F)cc4)c-3cn(Cc3cccc(C)c3)c2cc1OC	21µM*	?	1	?	-6%	-98*
Cc1cccc2cc(C#N)c(SCC(=O)N3CCC(C)CC3)nc12	2%	14%	3	-28%	-8%	20
CCn1c(/C=C/Nc2ccccc2)[n+](CC)c2ccc(Cl)cc21	-2%	-5%	22	-1%	0%	-3
COc1ccccc1-n1cc2c([N+](=O)[O-])cc([N+](=O)[O-])cc2n1	-6%	2%	-85*	?	-3%	-11
COC(=O)c1sccc1NC(=O)CN(C)NS(=O)(=O)c1ccc(Cl)cc1	?	?	1	0%	-7%	-10
Fc1cccc(COc2ccccc2CNc2ccccc2)c1	3%	-3%	4	-1%	-1%	-6
CCc1cc[n+](C2=C([O-])c3ccccc3C(=O)/C2=N\S(=O)(=O)c2cccs2)cc1	4.6µM*	?	-22	20%	-4%	-86*
CCc1ccccc1NC(=O)Cn1nnc(C(=O)Nc2ccc(OC)c(OC)c2)c1N	nt	nt	nt	-8%	4%	nt
Cc1ccc(Nc2c(-c3ccccc3)nc3cnccn23)cc1	17%	23µM*	-14	-10%	2%	93
CCOC(=O)c1c(C)nn(-c2ccc(NC(=O)/C=C/C(=O)O)cc2)c1C	-6%	-2%	16	14%	-1%	0
Cc1ccccc1NC(=O)c1ccc(CN2CCC(Cc3ccccc3)CC2)cc1	?	?	24	-9%	3%	-83*
COc1cccc(-c2nnc3sc(-c4ccccc4)nn23)c1	-6%	23%	5	-2%	0%	-24
O=C(O)CCn1c2c(c3ccccc31)C[C@H](NS(=O)(=O)c1ccc(F)cc1)CC2	7%	8%	nt	nt	nt	nt
CCOC(=O)C1CCCN(CCC(=O)Nc2ccc(OC)cc2OC)C1 (stereo not given)	nt	nt	nt	1%	0%	nt
COC(=O)c1c(NC(=O)Cn2cnc([N+](=O)[O-])n2)sc2c1CCC(C)C2 (stereo not given)	13%	?	-18	-9%	4%	-55*
CCCCOc1cc(NCc2ccccc2)c2ncn(C(C)C)c2c1	1%[9.22 µM]	?	-22	-1%	-17%	27
CN(C(=O)Cn1c(=O)n(Cc2ccc(C(=O)NCc3ccc4c(c3)OCO4)cc2)c(=O)c2ccccc21)c1ccccc1	nt	nt	nt	1%	2%	nt
COc1cccc(OC)c1-c1cc(CCCc2cc(-c3c(OC)cccc3OC)nc3ccccc23)c2ccccc2n1	nt	nt	nt	nt	-4%	nt
CC(C)(C)c1ccc(/C=C2\Oc3cc(O)ccc3C2=O)cc1	21µM*	21µM*	-7	-6%	0%	-74*
Cc1ccccc1NC(=O)c1c(C)oc2ccc(O)c(CN3CCCCCC3)c12	nt	nt	nt	-1%	8%	nt
SMILES	SW480 rerep	MCF10A rereplic	Giardia killer	Vif-A3F inh	Vif-A3G inh	IL1B secr inh
CCOc1ccccc1NC(=O)CCCc1nc(-c2ccccc2Cl)no1	nt	nt	nt	1%	1%	nt
COc1cc(-c2nc3ccc(C)cn3c2NCc2ccccc2)ccc1SC1CCCCC1	?	18µM*	-4	-1%	10µM*	-3
O=C(c1ccccc1O)N1N=C(c2ccccc2)CC1(O)C(F)(F)F (stereo not given)	?	21µM*	4	0%	-1%	0
O=C(C=Cc1ccccc1)Nc1ccccc1	-1%	2%	-23	7%	-1%	-69*
CCCC1=NN2C(=N)/C(=C\c3cc(C)n(-c4cc(C)cc(C)c4)c3C)C(=O)N=C2S1	1%	21µM*	1	?	1%	22
CC1c2ccccc2SC(CCCN(C)C)c2ccccc21 (stereo not given)	-698%	?	10	-14%	3%	-52*
CC(=O)c1ccc(Nc2cc(C)nc3c(C)cc(C)cc23)cc1	2.6µM*	?	10	0%	?	-95*
CCOC(=O)c1ccc(NC(=O)CSc2c(C(C)C)cnc3c2c(=O)n(C)c(=O)n3C)cc1	nt	nt	nt	-1%	0%	nt
CCN(CC)CCNC(=O)c1[nH]c2ccc(OCc3ccccc3)cc2c1C	?	?	-8	0%	-1%	-95*
O=C(COc1cccnc1[N+](=O)[O-])Nc1ncc(Cl)cc1Cl	0%	3%	-80*	4%	-8%	-8
CCCCCN(C(=O)CCC(=O)OCc1ccccc1F)c1c(N)n(CCCC)c(=O)[nH]c1=O	-1%	3%	0	-1%	0%	-12
COc1ccc(/C=C/C(=O)OCCC(C)C)cc1	3%	14%	nt	nt	nt	nt
CCN(CC)c1ccc(N=C2C(=O)Nc3ccccc32)cc1	?	?	-18	-21%	-5%	-89*
CC(C)N(Cc1nc(-c2ccc(Cl)cc2)no1)C(=O)c1ccco1	nt	nt	nt	3%	3%	nt
O=C(Nc1ccc(F)cc1)Nc1ccc(N2CCCC2)c(S(=O)(=O)Nc2ccccc2Cl)c1	?	13%	20	0%	-1%	-60*
CN(C(=O)c1ccc(S(=O)(=O)c2cccc(Cl)c2)c([N+](=O)[O-])c1)C1CCCCC1	?	?	-15	3%	-3%	-106*
C=C(C)CNC(=S)NNC(=O)CCn1c2cc(Cl)ccc2c2ccc(Cl)cc21	7%	?	-8	-2%	2%	14
Cc1ccc(OCCC(=O)N2CCN(c3ccc(O)cc3)CC2)cc1	7.3µM*	?	9	-10%	-3%	24
O=C(CSc1nnc(-c2ccccc2Cl)o1)N1CCCc2ccccc21	nt	nt	nt	3%	4%	nt
Cc1cc(C)c2nc(N3CCCC(C(=O)NCc4ccccc4F)C3)sc2c1 (stereo not given)	nt	nt	nt	-22%	0%	nt
